# Screening results: PubChem, ICCB-Longwood Screening Facility, Harvard Medical School
# PV pol inh – poliovirus RNA polymerase inhibition; P03300; poliovirus polymerase elongation, fluorescence polarization; stronger effect = lower value; % elongation, % (compound at 16.7 µg/mL); 150,000 tested, 0.66% active; AID 588519; in the data active = % elongation below about 90%
# AID504770 – growth inhibitors of E. coli YBA685 in a screen for V. cholerae RctB (chromosome II replication) inhibitors | E. coli YBA685 rctB-dependent plasmid, OD600 growth, 3 h; stronger effect = lower value | z-score (no concentration beside the values) | 130,000 tested, 0.27% active | AID 504770; in the data active = z-score below about -2, passing the limit was not always enough
# MbtI inh – blocks the Mycobacterium tuberculosis siderophore enzyme MbtI | purified MbtI enzyme, fluorescence intensity read-out | inhibition, % (concentration not given with the values) | 100,000 tested, 0.89% active; in the data active = inhibition mostly above about 56%, no sharp cut-off; inactive = mostly below about 77%
# Mtb MenB inh – inhibitors of Mycobacterium tuberculosis MenB enzyme; AID 540299; MenB enzyme assay, absorbance read-out; 100,000 tested, 0.43% active; P9WNP5; inhibition, % (concentration not given with the values); in the data active = inhibition above about 21%, passing the limit was not always enough
# Target sequence (P9WNP5 whole entry, looked up): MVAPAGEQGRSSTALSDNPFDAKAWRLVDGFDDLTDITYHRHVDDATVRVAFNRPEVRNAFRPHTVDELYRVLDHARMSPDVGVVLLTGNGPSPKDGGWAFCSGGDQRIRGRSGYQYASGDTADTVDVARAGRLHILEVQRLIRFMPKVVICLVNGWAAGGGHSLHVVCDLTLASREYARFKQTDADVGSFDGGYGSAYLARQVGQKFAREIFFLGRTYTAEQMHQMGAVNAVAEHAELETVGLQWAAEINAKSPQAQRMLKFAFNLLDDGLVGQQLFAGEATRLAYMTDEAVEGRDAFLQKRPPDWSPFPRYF
# * = called active by the depositor; i = inactive; nt = no result shown. Sampled rows, rich in hits. Any-hit rate of the full collection: about 1.4%.
SMILES,PV pol inh,AID504770,MbtI inh,Mtb MenB inh
CC(C)(C)Sc1ccc(SC#N)s1,95,0.75,81*,-32
COC(=O)c1c(NC(=O)C(F)(F)F)sc2c1CCCC2,88*,-4.5,nt,-20
CCOc1ccc(NC(=O)c2cn(CC(C)C)c(=O)c3c2c2ccccc2n3C)cc1,102,-2.9*,14,-18
OCC#CCSc1nc2ccccc2o1,101,0.95,3,39*
Cn1c(CNC(=O)C2CCCCC2)cc2cc(Cl)ccc21,104,-0.35,nt,23*
COc1ccc(CNc2ccccc2C(=O)O)c(OC)c1OC,100,-0.9,-446,7
Cc1nnc(SCc2ccc(C#N)cc2)n1C1CC1,99,-0.75,-6,-7
COc1cccc(C2NS(=O)(=O)N=C3CCCCCN32)c1OC(F)F (centres undefined),103,-0.2,3,-13
CN1C(=O)Cc2ccccc2C1=O,38*,-1.1,15,-70
COc1cccc(N2C(=O)CC(n3nc(Nc4cccc(C)c4)sc3=S)C2=O)c1 (centres undefined),101,1.2,99*,0
Cn1c(SCC(=O)NN)nc2ccccc21,108,0.15,1,-11
Cc1cn2c(nc1=O)O[C@@H]1C[C@H]2O[C@@H]1CO,103,1.1,-2,-30
CCOCC(O)CN (centres undefined),100,-0.4,-4,-10
Cc1cc(Cl)cc(C)c1OCC1COS(=O)O1 (centres undefined),82*,0.15,-4,-6
CCCCn1c(N)c(N(CC(C)C)C(=O)COc2ccc(F)cc2)c(=O)[nH]c1=O,96,-0.1,10,-3
O=c1c2ccccc2nc2ccc(N3CCOCC3)nn12,nt,-0.8,-8,nt
NC(=O)C(c1ccccc1)c1ncc(C(F)(F)F)cc1Cl (centres undefined),nt,-2.7*,nt,nt
Cc1ccc2occ(CC(=O)N(Cc3ccccc3Cl)C3CCS(=O)(=O)C3)c2c1 (centres undefined),-14*,nt,nt,nt
Cc1cn([C@H]2C[C@H](N=[N+]=[N-])[C@@H](CO)O2)c(=O)[nH]c1=O,100,-2.5*,-21,1
CC(C)(C)NS(=O)(=O)Nc1ccccc1,101,0.85,0,36*
Cc1nc(-c2cccnc2)[nH]c(=O)c1CC1CC1,nt,-3*,nt,nt
N#Cc1c(Nc2ccccc2)s[nH]c1=O,115,-2.6*,22,13
O=C(Oc1ccc2c(c1)OCO2)C12CC3CC(CC(C3)C1)C2,102,-0.85,-7,-3
CCn1c(N)c(C(=O)NCC2CCCO2)sc1=S (centres undefined),96,0.05,82*,-19
COC(=O)c1cccc(N2C(=O)C3C4C=CC(C)(O4)C3C2=O)c1 (centres undefined),101,-0.65,99*,-5
SMILES,PV pol inh,AID504770,MbtI inh,Mtb MenB inh
C=CCn1c(NCc2ccccc2)nc2ccccc21,106,-0.75,nt,-3
O=C(Nc1ccc(F)c(F)c1)c1cnn(-c2ccccc2)n1,90*,-0.4,29,-43
O=C1C=CC(=O)N1CCc1ccc(Cl)cc1,101,-1.8,100*,-7
COc1ccccc1NC(=O)CSCC(N)=O,102,1.1,95*,-24
Nc1ccc2c(c1)ncn2C1CCCCC1,85*,-0.9,90,-10
O=C1NCC(COc2cccc3ccccc23)O1 (centres undefined),nt,-0.65,3,nt
COC(=O)CSc1nc(C)cc(N2CCOCC2)n1,104,-0.8,4,-42
COCCNC(=S)N1c2ccccc2CC1C (centres undefined),84*,-1.2,64*,-33
COc1ccc(/C=N/NC(=S)Nc2c(C)n(C)n(-c3ccccc3)c2=O)cc1OC,100,0.65,27,-12
Cn1ncc2c(c(SCc3ccc(Cl)cc3Cl)nn2C)c1=O,101,-2,21,-17
O=C(Nc1cccc(Cl)c1)c1c(NC(=O)C(F)(F)F)sc2c1CCCC2,79*,nt,nt,nt
Cc1ccc(-n2nc(C(=O)NC(C)CCc3ccccc3)c3c4ccccc4n(C)c3c2=O)cc1 (centres undefined),105,-2.8*,13,-12
Cc1cc(C(=O)N/N=C2\C(=O)c3cccc4cccc2c34)c(C)o1,102,0,4,-35
CN(C)CCN1CCNCC1,103,1.1,-1,34*
O=c1cc(CSc2nnnn2-c2ccccc2)nc(Nc2ccc(F)cc2)[nH]1,nt,-3.3*,-10,nt
O=C(CO/N=C/c1ccco1)NCc1ccccc1,110,1,51*,8
CCC(C(=O)N1CCCC1)n1nc(C)c2sc3ccccc3c2c1=O (centres undefined),102,-1.5,8,7
CN(C)S(=O)(=O)c1ccc(S(=O)(=O)N2CCN(C=O)CC2)cc1,105,0.65,2,31*
CS(=O)(=O)Nc1cccc(C2=NN(C(=O)c3ccco3)C(c3ccccc3F)C2)c1 (centres undefined),101,1.9,3,-9
COc1ccc(OCC(=O)NCC(c2ccc(Cl)cc2)N2CCCCC2)cc1 (centres undefined),109,nt,nt,nt
COc1ccc2c(c1)c1nc(N(C)C)nc3c1n2CCN3C,6.0*,2,-48,-28
CCc1c(C)sc(NC(=O)C2CC3CCC2C3)c1C(=O)OC (centres undefined),88*,0.85,nt,-8
CCCNC(=O)N(C)c1ncnnc1NC,100,-0.4,-4,29*
C=CCn1c(C)cc(C(=O)CSc2nnc3ccccn23)c1C,103,0.2,-2,nt
NC(=O)/C=C/C(=O)Nc1ccc2c(c1)OCO2,101,-1.3,101*,0
SMILES,PV pol inh,AID504770,MbtI inh,Mtb MenB inh
N#Cc1c(Cl)nc(N2CCOCC2)c(Cl)c1Cl,104,-0.1,-9,-20
O=CN1CCN(S(=O)(=O)c2ccc(S(=O)(=O)NC3CC3)cc2)CC1,102,-0.8,-6,-21
N#Cc1c(-c2cccs2)oc(-n2cccc2)c1-c1cccs1,102,0.95,4,12
Cc1sc2ncnc(N)c2c1C,67*,1.6,i,-15
CC(C)(C)/C(O)=C/c1nc2cc(Cl)ccc2oc1=O,102,0.65,10,28
COc1cc2c(C(=O)N3CCN(c4ccccc4C)CC3)c(C)oc2cc1Br,103,1.4,1,9
Cc1ccc(S(=O)(=O)N(C)c2c(C)ccc(S(=O)(=O)n3nc(C)cc3C)c2C)cc1,101,0.2,-4,39*
O=C1NC(=S)N(c2ccccc2)C(=O)/C1=C\c1ccoc1,107,-0.75,69*,-21
COc1ccc(C2(O)CCN(CCCCOc3ccccc3)CC2)cc1,102,-0.65,-10,-20
CCc1cc2cc3c(cc2nc1SCC(=O)N1CCCCC1)OCO3,100,1,8,28
CC(C)c1ccc(N2C(=O)Cc3c2nc(N)c2c(N)nc(N4CCCC4)c(C#N)c32)cc1,102,0.1,-113,-8
N#Cc1cccc(C(c2nnnn2Cc2ccccc2)N2CCCC2)c1 (centres undefined),99,0.5,-1,29*
Cc1ccc(C2=NN=C(NC(=O)CSc3nnc(C)s3)SC2)cc1,99,-0.8,84*,8
Cc1ccc(-n2nc(C)cc2NC(=O)c2ccc(Cl)cc2)cc1,103,0.15,-12,nt
CC(=O)n1c(=S)[nH]c2ccccc21,99,0.1,101*,9
O=C(CSc1nncc(=O)[nH]1)Nc1cccc(Cl)c1,101,-0.15,73*,-51
O=C(OCc1cn2cc(Cl)ccc2n1)c1cccc(-n2cnnn2)c1,99,-0.35,10,-19
CCOCCCNC(=O)c1ccc(-n2c(-c3ccccc3)cc3c2CCCCC3)cc1,102,nt,nt,nt
